# Results as given in PubChem BioAssay (EPA / NIEHS).
# “And” between values parts separate entries of the source, which are not always exact repeats. Equal entries are not always repeated. Records with an inconclusive call do not appear. The source holds several records for some structures; these can differ, active in one and inactive in another. The source made the active and inactive calls. Rule for the calls: active = hit-call score of the fitted dose curve at least 0.9, where 1 is the maximum; inconclusive = response in the unintended direction; inactive = score below 0.9.
# Test: TOX21_p53_BLA_p3_viability: Viability Assessment in the Tox21 HCT-116 p53 Agonism Beta-lactamase Assay, Phase 3 (AID 2283593);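 note: cells exposed to compound for 16 h before reading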
# Excerpt: TOX21_p53_BLA_p3 is a cell-based, single-readout assay that uses HCT116, a human intestinal cell line, […] in a 1536-well plate.TOX21_p53_BLA_p3_viability is an assay readout measuring cellular ATP content and detected with CellTiter-Glo Luciferase-coupled ATP quantitation.TOX21_p53_BLA_p3_viability used a type of viability reporter where loss-of-signal activity can be used to understand changes in the cell viability. Furthermore, this assay endpoint can be referred to as a secondary readout, because this assay has produced multiple assay endpoints where this one serves a viability function. To generalize the intended target to other relatable targets, this assay endpoint is annotated to the cell cycle intended target family, where the subfamily is cytotoxicity.
# Thawing Method: Place 14 mL of pre-warmed thaw medium into a 15 mL of conical tub. Remove the vial of cells to be thawed from liquid nitrogen and thaw rapidly by placing at 37C in a water bath with gentle agitation for 1-2 minutes. Decontaminate the vial by wiping with 70% ethanol before opening in a biological safety cabinet. Transfer the vial contents drop-wise into 14 mL of thaw medium in a sterile 15-mL conical tub. Centrifuge cells at 900 rpm for 4 minutes and resuspend in thaw medium. Transfer contents to the T75 tissue culture flask containing Thaw Medium and place flask in a humidified 37C/5% CO2 incubator. Switch to growth medium at first passage.Propagation Method: Aspirate medium, rinse once in DPBS, add 0.25% Trypsin/EDTA and swirl to coat the cell evenly. Add an equal volume of Growth Medium to inactivate Trypsin after 2-3 minutes incubation at 37C. Centrifuge cells at 900 rpm for 4 minutes and resuspend in growth medium. Cell should be passage or fed at least twice a week.Assay Protocol: Harvest cells from culture in growth medium and resuspend in assay medium. 2.2 Dispense 4000 cells/5 uL/well into 1536-well black/clear bottom plates using a Multidrop dispenser. After the cells were incubated at 37C for 5 hours, 23 nL of compounds dissolved in DMSO were transferred to the assay plate by a PinTool resulting in a 217-fold dilution. Incubate the plates for 16 hours at 37C, 5% CO2. Add 1 uL of 6X LiveBLAzer FRET B/G (CCF4-AM) Substrate Mixture to each well using a BioRAPTR dispenser and incubate the plates at room temperature for 2 hours. Measure fluorescence intensity at 460 and 530 nm emission and 405 nm excitation by an Envision detector. Data is expressed as the ratio of 460nm/530nm emissions. Add 4 uL of Cell-titer Glo to each well using BioRAPTR and incubate the plates at room temperature for […]. For cell viability readout that measures cytotoxicity, 4 ul/well of CellTiter-Glo reagent was added into the assay plates using a Flying Reagent Dispenser. After 30 min incubation at room temperature, the luminescence intensity in the plates was measured using a ViewLux plate reader.
SMILES,outcome,AC50
CC(=O)c1cc(C(C)(C)C)cc2c1CCC2(C)C,inactive,
Cn1sc(Cl)cc1=O,inactive,29.8 µM (active)
O=C(CCl)CCl,,19.3 µM (active) and 22.3 µM (active)
C[C@H]1O[C@@H](O[C@H]2[C@@H](O)C[C@H](O[C@H]3[C@@H](O)C[C@H](O[C@H]4CC[C@@]5(C)[C@H](CC[C@@H]6[C@@H]5CC[C@]5(C)[C@@H](C7=CC(=O)OC7)CC[C@]65O)C4)O[C@@H]3C)O[C@@H]2C)C[C@H](O)[C@@H]1O,,30 nM (active) and 51.3 nM (active)
C[C@@H]1C[C@@H]([C@H](O)CC2CC(=O)NC(=O)C2)C(=O)[C@@H](C)C1,inactive,
OCC(O)CCl (stereo not given),inactive,
CCCCOCCOC(C)=O,inactive,
CC(C)(c1ccc(OCC2CO2)cc1)c1ccc(OCC2CO2)cc1 (stereo not given),inactive,64.5 µM (active)
CC(C)C1CCC(Cc2ccc(Cl)cc2)C1(O)Cn1cncn1 (stereo not given),,45.7 µM (active)
CCC(C)(C)c1ccc(O)c(C(C)(C)CC)c1,,52.9 µM (active) and 64 µM (active)
CC(=O)OC(c1ccccc1)C(Cl)(Cl)Cl (stereo not given),inactive,
CCCCCCCCCl,inactive,
COP(=O)(OC)O/C(=C\Cl)c1cc(Cl)c(Cl)cc1Cl,inactive,
C(=NC1CCCCC1)=NC1CCCCC1,,17.7 µM (active) and 30.7 µM (active)
O=c1[nH]c(=O)[nH]c(=O)[nH]1,inactive,
CC(C#N)CCC#N (stereo not given),inactive,
COP(=S)(OC)Oc1cc(Cl)c(Br)cc1Cl,inactive,
C[C@]12CCC(=O)C[C@@H]1CC[C@@H]1[C@@H]2CC[C@]2(C)[C@@H](O)CC[C@@H]12,inactive,
C=C(C)C#N,inactive,

SMILES,outcome,AC50
CCC[CH2][Sn]([CH2]CCC)([CH2]CCC)[O]C(=O)c1ccccc1,,2.09 µM (active)
ClC1=C(Cl)[C@]2(Cl)[C@H]3[C@H]([C@H]4C=C[C@H]3C4)[C@@]1(Cl)C2(Cl)Cl,inactive,
COP(=O)(OC)OC,inactive,
ClCCBr,inactive,
CCOP(=O)(CN(CCO)CCO)OCC,inactive,
C=CC#N,inactive,
CC(C)(C)c1cc(O)ccc1O,inactive,
Nc1cccc(Cl)c1,inactive,
CCCCCCCCCCCCCCCC[n+]1ccccc1,inactive,45.6 µM (active) and 81 µM (active) and 46.1 µM (active)
O=C(Nc1ccc2[nH]ccc2c1)c1cc2cc(F)ccc2n1Cc1cccc(F)c1,inactive,
Cc1ccccc1N,inactive,
CCOP(=S)(OCC)Oc1nc(Cl)c(Cl)cc1Cl,inactive,
NNC(=S)NN,inactive,
COc1ccccc1OC,inactive,
CC(C)OC(=O)Nc1ccccc1,inactive,
COP(=S)(OC)Oc1ccc(S(=O)(=O)N(C)C)cc1,inactive,
O=C(O)C(F)(F)C(F)(F)C(F)(F)C(F)(F)C(F)(F)C(F)(F)F,inactive,
Cl/C=C\C[N+]12CN3CN(CN(C3)C1)C2,inactive,
